# Laboratory results published in paper PMC8384837, “Expanding the binding specificity for RNA recognition by a PUF domain”.
# Changes are numbered by the printed parent chain.
# Legend:
# Experiment in all cases: yeast three-hybrid, YBZ-1, SC-Leu-His + 0.5 mM 3-AT, 4 days
# Conditions in all cases: tags: N-Gal4 AD-HA kept; label: inside an RPR1-promoter hybrid RNA with tandem MS2 sites; ssRNA
# PUM1 PUF domain R5-YRR = PUM1 PUF domain R5-YRR (Homo sapiens, UniProt Q14671 828-1176, C1007Y;Q1011R)
# How it was run: (§1)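 A centromeric plasmid in strain YBZ-1 co-expressed Pumilio-1 PUF domain libraries, randomized at the three base-contacting residues of each repeat, with matching RNA elements; the strain carries a LexA–MS2 coat fusion and a HIS3 reporter. After four days on SC-Leu (input) or SC-Leu-His + 0.5 mM 3-AT (selection), the repeat regions were PCR-amplified and Illumina-sequenced. The interaction score is the log change in variant frequency from input to selection, using log2 and a pseudocount of 1 where absent.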
# PUM1 PUF domain R5-KFC = PUM1 PUF domain R5-KFC (Homo sapiens, UniProt Q14671 828-1176, C1007K;R1008F;Q1011C)
# How it was run: as §1
# PUM1 PUF domain R5-RRE = PUM1 PUF domain R5-RRE (Homo sapiens, UniProt Q14671 828-1176, C1007R;Q1011E)
# Chain of PUM1 PUF domain R5-RRE (Q14671 828-1176 C1007R/Q1011E): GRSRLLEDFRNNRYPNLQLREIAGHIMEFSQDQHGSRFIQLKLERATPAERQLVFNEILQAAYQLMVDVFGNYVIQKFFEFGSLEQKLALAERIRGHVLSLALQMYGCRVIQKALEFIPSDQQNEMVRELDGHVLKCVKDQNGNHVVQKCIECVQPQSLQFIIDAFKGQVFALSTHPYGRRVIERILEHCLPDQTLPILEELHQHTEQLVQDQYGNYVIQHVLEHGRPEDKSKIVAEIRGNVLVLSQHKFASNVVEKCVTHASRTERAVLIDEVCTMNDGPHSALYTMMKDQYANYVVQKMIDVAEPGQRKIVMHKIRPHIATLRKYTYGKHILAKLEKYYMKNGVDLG
# How it was run: as §1
# PUM1 PUF domain R3-RRL = PUM1 PUF domain R3-RRL (Homo sapiens, UniProt Q14671 828-1176, C935R;Q939L)
# How it was run: as §1
# PUM1 PUF domain R3-FFG = PUM1 PUF domain R3-FFG (Homo sapiens, UniProt Q14671 828-1176, C935F;R936F;Q939G)
# How it was run: as §1
# PUM1 PUF domain R3-LWV = PUM1 PUF domain R3-LWV (Homo sapiens, UniProt Q14671 828-1176, C935L;R936W;Q939V)
# How it was run: as §1
# PUM1 PUF domain R7-AVR = PUM1 PUF domain R7-AVR (Homo sapiens, UniProt Q14671 828-1176, S1079A;N1080V;E1083R)
# How it was run: as §1
# PUM1 PUF domain R7-KRE = PUM1 PUF domain R7-KRE (Homo sapiens, UniProt Q14671 828-1176, S1079K;N1080R)
# How it was run: as §1
# PUM1 PUF domain R7-GPK = PUM1 PUF domain R7-GPK (Homo sapiens, UniProt Q14671 828-1176, S1079G;N1080P;E1083K)
# How it was run: as §1
# PUM1 PUF domain R6-MWR = biological target: T1, PUM1 PUF domain R6-MWR (Homo sapiens, UniProt Q14671 828-1176, N1043M;Y1044W;Q1047R)
# T1 sequence: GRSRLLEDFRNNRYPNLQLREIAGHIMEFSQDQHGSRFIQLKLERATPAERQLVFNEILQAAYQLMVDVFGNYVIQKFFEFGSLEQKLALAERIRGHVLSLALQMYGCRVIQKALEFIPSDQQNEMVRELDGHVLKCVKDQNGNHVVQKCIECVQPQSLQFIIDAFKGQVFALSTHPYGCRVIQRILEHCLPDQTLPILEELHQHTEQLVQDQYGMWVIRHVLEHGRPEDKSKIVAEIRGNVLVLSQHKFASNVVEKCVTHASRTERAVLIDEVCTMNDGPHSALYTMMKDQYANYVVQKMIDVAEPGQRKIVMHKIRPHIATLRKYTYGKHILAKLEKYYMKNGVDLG
# How it was run: as §1
# PUM1 PUF domain R6-TWQ = biological target: T2, PUM1 PUF domain R6-TWQ (Homo sapiens, UniProt Q14671 828-1176, N1043T;Y1044W)
# T2 sequence: T1 sequence with M216T, R220Q
# How it was run: as §1
# PUM1 PUF domain R8-RWA = PUM1 PUF domain R8-RWA (Homo sapiens, UniProt Q14671 828-1176, N1122R;Y1123W;Q1126A)
# How it was run: as §1
# PUM1 PUF domain R8-KYR = PUM1 PUF domain R8-KYR (Homo sapiens, UniProt Q14671 828-1176, N1122K;Q1126R)
# How it was run: as §1
# PUM1 PUF domain R6-IYC = biological target: T3, PUM1 PUF domain R6-IYC (Homo sapiens, UniProt Q14671 828-1176, N1043I;Q1047C)
# T3 sequence: T1 sequence with M216I, W217Y, R220C
# How it was run: as §1
# PUM1 PUF domain R4-RVY = PUM1 PUF domain R4-RVY (Homo sapiens, UniProt Q14671 828-1176, N971R;H972V;Q975Y)
# How it was run: as §1
# PUM1 PUF domain R5-FRN = PUM1 PUF domain R5-FRN (Homo sapiens, UniProt Q14671 828-1176, C1007F;Q1011N)
# How it was run: as §1
# PUM1 PUF domain R3-APS = PUM1 PUF domain R3-APS (Homo sapiens, UniProt Q14671 828-1176, C935A;R936P;Q939S)
# How it was run: as §1
# PUM1 PUF domain R3-DWE = PUM1 PUF domain R3-DWE (Homo sapiens, UniProt Q14671 828-1176, C935D;R936W;Q939E)
# How it was run: as §1
# PUM1 PUF domain R5-KFW = PUM1 PUF domain R5-KFW (Homo sapiens, UniProt Q14671 828-1176, C1007K;R1008F;Q1011W)
# How it was run: as §1
# PUM1 PUF domain R5-RYL = PUM1 PUF domain R5-RYL (Homo sapiens, UniProt Q14671 828-1176, C1007R;R1008Y;Q1011L)
# How it was run: as §1
sequence,measurement,setting,value
GGCUAGAACUAGUGGAUCCCCCGGCGCCCGGCGGCUCGAGCCCGGGUAAGUGUUAAUAGUCUGCAUGCCGCCGGGCGCCAUGCCUGCAGGUCGACUCUAGAAAACAUG,binding signal,PUM1 PUF domain R5-YRR,1.61 log2 enrichment (interaction score)
same,binding signal,PUM1 PUF domain R5-KFC,5.65 log2 enrichment (interaction score)
same,binding signal,PUM1 PUF domain R5-RRE,5.72 log2 enrichment (interaction score)
GGCUAGAACUAGUGGAUCCCCCGGCGCCCGGCGGCUCGAGCCCGGGUAAGUGUAAUUAGUCUGCAUGCCGCCGGGCGCCAUGCCUGCAGGUCGACUCUAGAAAACAUG,binding signal,PUM1 PUF domain R3-RRL,3.07 log2 enrichment (interaction score)
same,binding signal,PUM1 PUF domain R3-FFG,3.8 log2 enrichment (interaction score)
same,binding signal,PUM1 PUF domain R3-LWV,3.36 log2 enrichment (interaction score)
GGCUAGAACUAGUGGAUCCCCCGGCGCCCGGCGGCUCGAGCCCGGGUAAGUGUAAGUAGUCUGCAUGCCGCCGGGCGCCAUGCCUGCAGGUCGACUCUAGAAAACAUG,binding signal,PUM1 PUF domain R3-FFG,7.59 log2 enrichment (interaction score)
same,binding signal,PUM1 PUF domain R3-LWV,4 log2 enrichment (interaction score)
GGCUAGAACUAGUGGAUCCCCCGGCGCCCGGCGGCUCGAGCCCGGGUAAGUUUAAAUAGUCUGCAUGCCGCCGGGCGCCAUGCCUGCAGGUCGACUCUAGAAAACAUG,binding signal,PUM1 PUF domain R7-AVR,3.46 log2 enrichment (interaction score)
same,binding signal,PUM1 PUF domain R7-KRE,3.62 log2 enrichment (interaction score)
same,binding signal,PUM1 PUF domain R7-GPK,3.11 log2 enrichment (interaction score)
GGCUAGAACUAGUGGAUCCCCCGGCGCCCGGCGGCUCGAGCCCGGGUAAGUGAAAAUAGUCUGCAUGCCGCCGGGCGCCAUGCCUGCAGGUCGACUCUAGAAAACAUG,binding signal,PUM1 PUF domain R6-MWR,3.34 log2 enrichment (interaction score)
same,binding signal,PUM1 PUF domain R6-TWQ,2.43 log2 enrichment (interaction score)
GGCUAGAACUAGUGGAUCCCCCGGCGCCCGGCGGCUCGAGCCCGGGUAAGCGUAAAUAGUCUGCAUGCCGCCGGGCGCCAUGCCUGCAGGUCGACUCUAGAAAACAUG,binding signal,PUM1 PUF domain R8-RWA,4.94 log2 enrichment (interaction score)
same,binding signal,PUM1 PUF domain R8-KYR,6.62 log2 enrichment (interaction score)
GGCUAGAACUAGUGGAUCCCCCGGCGCCCGGCGGCUCGAGCCCGGGUAAGUGUAAAUAGUCUGCAUGCCGCCGGGCGCCAUGCCUGCAGGUCGACUCUAGAAAACAUG,binding signal,PUM1 PUF domain R6-IYC,3.57 log2 enrichment (interaction score)
same,binding signal,PUM1 PUF domain R4-RVY,5.94 log2 enrichment (interaction score)
same,binding signal,PUM1 PUF domain R8-RWA,4.01 log2 enrichment (interaction score)
same,binding signal,PUM1 PUF domain R5-FRN,1.74 log2 enrichment (interaction score)
same,binding signal,PUM1 PUF domain R5-YRR,1.76 log2 enrichment (interaction score)
same,binding signal,PUM1 PUF domain R3-APS,3.64 log2 enrichment (interaction score)
same,binding signal,PUM1 PUF domain R5-KFC,5.41 log2 enrichment (interaction score)
same,binding signal,PUM1 PUF domain R6-MWR,7.74 log2 enrichment (interaction score)
same,binding signal,PUM1 PUF domain R3-DWE,2.3 log2 enrichment (interaction score)
same,binding signal,PUM1 PUF domain R5-RRE,1.27 log2 enrichment (interaction score)
same,binding signal,PUM1 PUF domain R5-KFW,3.83 log2 enrichment (interaction score)
same,binding signal,PUM1 PUF domain R3-FFG,3.38 log2 enrichment (interaction score)
same,binding signal,PUM1 PUF domain R3-LWV,3.07 log2 enrichment (interaction score)
GGCUAGAACUAGUGGAUCCCCCGGCGCCCGGCGGCUCGAGCCCGGGUAAGUGCAAAUAGUCUGCAUGCCGCCGGGCGCCAUGCCUGCAGGUCGACUCUAGAAAACAUG,binding signal,PUM1 PUF domain R6-MWR,2.97 log2 enrichment (interaction score)
GGCUAGAACUAGUGGAUCCCCCGGCGCCCGGCGGCUCGAGCCCGGGUAAGUGUGAAUAGUCUGCAUGCCGCCGGGCGCCAUGCCUGCAGGUCGACUCUAGAAAACAUG,binding signal,PUM1 PUF domain R5-RYL,3.39 log2 enrichment (interaction score)
same,binding signal,PUM1 PUF domain R5-RRE,2.27 log2 enrichment (interaction score)
GGCUAGAACUAGUGGAUCCCCCGGCGCCCGGCGGCUCGAGCCCGGGUAAGUCUAAAUAGUCUGCAUGCCGCCGGGCGCCAUGCCUGCAGGUCGACUCUAGAAAACAUG,binding signal,PUM1 PUF domain R7-KRE,4.01 log2 enrichment (interaction score)
GGCUAGAACUAGUGGAUCCCCCGGCGCCCGGCGGCUCGAGCCCGGGUAAGUGUCAAUAGUCUGCAUGCCGCCGGGCGCCAUGCCUGCAGGUCGACUCUAGAAAACAUG,binding signal,PUM1 PUF domain R5-FRN,2.94 log2 enrichment (interaction score)
same,binding signal,PUM1 PUF domain R5-YRR,3.31 log2 enrichment (interaction score)
same,binding signal,PUM1 PUF domain R5-RYL,2.69 log2 enrichment (interaction score)
same,binding signal,PUM1 PUF domain R5-KFC,3.89 log2 enrichment (interaction score)
same,binding signal,PUM1 PUF domain R5-RRE,4.96 log2 enrichment (interaction score)
same,binding signal,PUM1 PUF domain R5-KFW,4.73 log2 enrichment (interaction score)
